Hits are enriched below; roughly 7.3% of the tested compounds scored in any of these assays.
Rab9 promoter act = activators of Rab9 promoter | actives 2.8% (n = 320,000) | Huh7 Rab9 promoter-luciferase reporter, luminescence, 24 h | Potency, µM (top dose mostly 9.22 µM), without a hit: top-dose activation, negative = inhibition, usual class: activators; also: % of control where 0% means no effect; nearly all actives have a fitted effect of over 60% in size
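Luciferase signal after 10 min detection reagent at ambient indicates Rab9 promoter upregulation; stably transfected Huh7 cells were treated 24 h with compound in DMSO at 37 °C, 5% CO2.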
FLuc counter = counter-screen for miR-21 project: firefly luciferase inhibitors or activators; P08659; purified FLuc, Km substrates, luminescence inhibition; Potency, µM (top dose mostly 57.5 µM), inactives show top-dose activity change, negative = inhibition, hits mostly inhibitors; actives 6.9% (n = 360,000);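 also: plate controls were vehicle for no effect and reference inhibitor for full effect; nearly all actives have a fitted effect of over 55% in size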
Target sequence (P08659 whole entry, looked up): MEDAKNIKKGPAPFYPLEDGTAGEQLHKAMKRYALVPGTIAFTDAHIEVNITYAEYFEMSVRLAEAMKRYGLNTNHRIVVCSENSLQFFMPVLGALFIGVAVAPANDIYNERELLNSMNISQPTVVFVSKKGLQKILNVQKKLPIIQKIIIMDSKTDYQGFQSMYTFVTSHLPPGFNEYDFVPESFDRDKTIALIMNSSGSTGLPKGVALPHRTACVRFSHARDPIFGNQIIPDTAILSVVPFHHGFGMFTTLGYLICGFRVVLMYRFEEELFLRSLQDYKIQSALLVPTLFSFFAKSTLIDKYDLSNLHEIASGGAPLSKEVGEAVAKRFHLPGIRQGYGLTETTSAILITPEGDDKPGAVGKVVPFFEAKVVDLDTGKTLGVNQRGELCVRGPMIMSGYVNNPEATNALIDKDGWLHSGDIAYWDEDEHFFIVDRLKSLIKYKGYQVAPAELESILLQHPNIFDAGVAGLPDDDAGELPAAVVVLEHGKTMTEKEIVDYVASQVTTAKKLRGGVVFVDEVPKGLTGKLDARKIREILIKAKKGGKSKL
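Biochemical qHTS of compounds, final roughly 60 µM downward over six points, against 10 nM purified firefly luciferase using Km concentrations of substrates (10 uM D-luciferin, 10 uM ATP) in Tris acetate pH 7.5 buffer; luminescence output.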
SMN2 splice up = increases expression of the SMN2 splice variant; HEK293 SMN2-luciferase splicing reporter, luminescence, 30-36 h; Potency, µM (top dose mostly 46.1 µM), inactives show at the highest dose activity change, positive = activation, actives largely listed as activators; actives 2.8% (n = 210,000); AID 1458; also: % of control where 0% means no effect; nearly all actives have a fitted effect of over 55% in size
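HEK293 cells carry an SMN2 […]–luciferase reporter in which exon 7 inclusion puts luciferase in frame. Cells were plated 10-12 h before compound addition, then incubated 30-36 h at 37C. ONE-Glo luminescence was read; sodium butyrate at 4.5 mM final served as control.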
ELG1 genotox = inducers of genotoxicity in HEK293T ELG1-luciferase cells; HEK293T ELG1-luciferase reporter, luminescence, 16 h; Potency, µM (top dose mostly 46 µM), without a hit: at the highest dose activity change, positive = activation, usual class: activators; actives 1.3% (n = 330,000); AID 504466; also: % of control where 0% means no effect; nearly all actives have a fitted effect of over 60% in size
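Genotoxicity was scored as increased ELG1-luciferase reporter signal, measured by ONE-Glo luminescence (30 min, room temperature). Compound or vehicle exposure of the HEK293T reporter cells lasted 16 hr at 37°C.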
NPC1 prom act = activates the NPC1 promoter; Potency, µM (top dose mostly 9.22 µM), for inactives: at the top dose activation, usual class: activators; actives 2.4% (n = 320,000); Huh7 NPC1 promoter luciferase reporter, 24 h; also: % of control where 0% means no effect; nearly all actives have a fitted effect of over 60% in size
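Huh7 reporter cells (NPC1 promoter driving luciferase) are dosed with compound for 24 h at 37 °C, 5% CO2; luciferase detection reagent is then added and luminescence measured after 10 min at ambient temperature.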
p53 reactivator = re-activators of mutant p53; H1299 p53-A138V BP100-luciferase reporter, luminescence, 24 h; Potency, µM (top dose mostly 92.2 µM), inactives show top-dose activity change, positive = activation, usual class: activators; actives 0.063% (n = 320,000); also: % of control where 0% means no effect; nearly all actives have a fitted effect of over 45% in size
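p53-null H1299 cells stably carrying temperature-sensitive p53-A138V and a BP100-luciferase reporter were pinned with compounds (4-point, 1:5 series) and held 24 hrs at 37 deg C. Luminescence was read 10 min after detection reagent.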
* = called active by the depositor; ? = inconclusive; . = no result given; [ ] = dose if it differs, or a comment. Calls follow the shape of the dose curve; as a rule, active = well fitted curve in the direction sought with a large enough effect; inconclusive = small, poorly fitted or top-dose-only effect, or another doubt; inactive = no such curve, though single readings can be large; an effect the other way counts as inactive or inconclusive. Potency is read from the fitted curve at half-maximal effect.

SMILES | Rab9 promoter act | FLuc counter | SMN2 splice up | ELG1 genotox | NPC1 prom act | p53 reactivator
COc1cccc(N2CC(NC(=O)c3ccc(S(=O)(=O)N4CCCC4)cc3)CC2=O)c1 (centres undefined) | . | 2.8% | . | . | . | .
CC(=O)Nc1ccc(/C=C/c2nc(-c3ccccc3O)n[nH]2)cc1 | 3.55µM* | ? | . | ? | ? | 6.9%
O=C(Nc1ccc2nc(-c3ccc(Br)o3)[nH]c2c1)c1ccco1 | ? | 5.36µM* | -2.2% | -0.9% | ? | 2.8%
O=C(CN1C(=O)NC2(CCCC2)C1=O)Nc1ccc(C(F)(F)F)cc1 | 0.0% | -1.9% | . | 2.9% | -2.4% | -6.4%
CC(=O)Nc1ccc(N/C=C/C(=O)c2ccc(Br)cc2)cc1 | ? | -15.4% | . | 2.9% | 25.1% | .
O=C(Nc1ccccn1)c1cccc(S(=O)(=O)N2CCCc3ccccc32)c1 | -4.6% | -1.6% | . | -2.7% | -3.3% | -3.7%
Cc1ccc(OCCOCCn2c(-c3ccc(Cl)cc3)nc3ccccc3c2=O)cc1 | . | -2.5% | -2.4% | . | . | .
O=C(CC(c1ccco1)S(=O)(=O)c1ccccc1)c1ccccc1 (centres undefined) | 2.6% | 21.3µM* | . | 3.5% | 0.5% | ?
Cc1ccc(C(=O)Nc2ccc3c(c2)OCO3)cc1S(=O)(=O)N1CCCC1 | ? | 12µM* | 24.4% | -5.0% | ? | -4.6%
CC(c1ccon1)N(C)C(=O)CCc1nnc(Cc2ccc(-c3ccccc3)cc2)o1 (centres undefined) | -4.2% | ? | . | -7.7% | -1.8% | 2.1%
N#C/C(=C/c1ccccc1Cl)c1nc(-c2cc3ccccc3oc2=O)cs1 | . | -6.8% | -5.9% | . | . | .
O=C(CN1C(=O)c2ccccc2S1(=O)=O)c1ccc(F)cc1 | ? | 13.5µM* | . | -6.0% | ? | -11.7%
COc1ccc(OC)c(/C=C/C(=O)c2ccc(Cl)cc2)c1 | -5.1% | 10.7µM* | -32.3% | 0.6% | -2.1% | -29.1%
CCOc1cc(N(CC)CC)ccc1/C=C(/C#N)c1nc2ccccc2[nH]1 | ? | 9.53µM* | -46.7% | -0.4% | 4.9% | 9.2%
CCCCNC(=O)c1cc(-c2ccc(OC)cc2)on1 | 3.16µM* | 8.49µM* | 14.1µM* | 8.2µM* | 3.98µM* | ?
COC(=O)c1ccc(COc2cc(C)ccc2C)o1 | 12.9% | 10.7µM* | . | ? | 28.7% | ?
COc1cccc(NC(=S)NCc2ccncc2)c1 | 1.2% | 1.7% | -12.3% | -0.4% | 0.8% | -2.9%
O=C(Nc1nnc(-c2ccc(F)cc2)o1)c1ccco1 | 0.1% | 16.9µM* | . | 4.3% | 8.6% | 3.9%
COc1ccc2c(c1OC)C(=O)OC2Nc1nc(-c2cc3cc(Br)ccc3oc2=O)cs1 (centres undefined) | 1.41µM* | 21.3µM* | . | ? | 2µM* | 14.6%
CCOc1ccc(C(c2c(C)[nH]n(-c3ccccc3)c2=O)c2c(C)[nH]n(-c3ccccc3)c2=O)cc1OC | . | 3.01µM* | -1.4% | . | . | .
COC(=O)C1CCN(C(=O)CSc2ccccc2)CC1 | 0.3% | -1.5% | 7.1% | 2.1% | -0.4% | 29.7%
CCOc1ccc(N(CC(=O)Nc2cc(C)cc(C)c2)S(C)(=O)=O)cc1 | 13.2% | ? | . | 6.4% | ? | ?
O=S(=O)(NC1=NCCC1)c1cccc(NC(=S)Nc2ccc(OC(F)F)cc2)c1 | . | . | . | -2.8% | . | -7.3%
O=C(Nc1cccc(Cl)c1)c1ccc2c(=O)n3c(nc2c1)CCCCC3 | 0.891µM* | 3.38µM* | ? | ? | 1.58µM* | ?
COc1ccc(S(=O)(=O)N(C)c2ccc(C(=O)NCc3ccco3)cc2)cc1OC | 2.6% | -1.2% | . | -0.4% | 1.5% | -8.4%
SMILES | Rab9 promoter act | FLuc counter | SMN2 splice up | ELG1 genotox | NPC1 prom act | p53 reactivator
Cc1ccccc1C(=O)Nc1nnc(-c2ccc(C(C)(C)C)cc2)s1 | -5.2% | ? | -6.0% | ? | -0.3% | 9.1%
CCOC(=O)c1sc2nc3c(SCC(=O)O)cc(C(=O)c4cc(F)ccc4O)cn3c(=O)c2c1C | -2.6% | 8.49µM* | 22.9% | 4.5% | 1.1% | 12.0%
COc1ccc(C(=O)Nc2ccc(O)cc2C(=O)O)cc1 | 3.3% | 10.7µM* | -5.8% | -1.6% | -3.5% | -2.1%
Cc1cccc(-n2cnc3sc(C)c(C)c3c2=O)c1 | 11.9% | -12.1% | . | 8.4% | 0.7% | 11.5%
Cc1ccccc1[C@@H]1C(C#N)=C(N)S[C@H]1C(=O)c1ccccc1 | -3.0% | ? | -23.1% | -3.0% | -0.8% | -0.7%
COc1ccc(CNC(=O)C(C)n2nc(C)c3sc4ccccc4c3c2=O)cc1OC (centres undefined) | . | -1.6% | . | . | . | .
O=C(CC(C(=O)O)c1cccc(Cl)c1)c1ccccc1 (centres undefined) | -10.9% | 1.7% | . | -0.5% | 0.2% | -1.8%
COC(=O)c1cc2c(s1)-c1ccccc1CC2 | 2.1% | ? | 11.1% | ? | 13.3% | ?
COc1ccccc1C(=O)NNC(=O)c1ccc(Cl)cc1 | 26.0% | 15.1µM* | . | 11.8% | 15.8% | 5.0%
COc1cccc(NC(=O)C(=O)NCc2ccncc2)c1 | ? | 19µM* | 12.6µM* | ? | 2.3% | 5.4%
CCOC(=O)N1CCN(C(=O)CSCC(=O)Nc2nc(-c3ccc4c(c3)OCO4)cs2)CC1 | ? | ? | . | 5.3% | ? | 20.3%
CC(C)C[C@@H](CSc1ccc(Br)cc1)N1CCN(CC(C)C)CCC1=O | 19.8% | 15.1µM* | . | 4.8% | ? | ?
CCOC(=O)COc1ccc2c(c1)C(=O)CC1(CCCCC1)O2 | -11.2% | ? | -1.1% | -1.1% | -2.5% | -3.5%
Cc1cccc(NC(=S)NNC(=O)c2csc3c2CCCC3)c1 | ? | 12µM* | ? | 0.0% | ? | 10.6%
Nc1ccc2nc(-c3ccccn3)[nH]c2c1 | ? | 13.5µM* | 15.8µM* | 11.2% | ? | ?
COc1cccc(NC(=S)NN=C2CCCCCC2)c1 | 3.16µM* | 8.49µM* | 14.1µM* | ? | 3.55µM* | 0.8%
CN1CCN(NC(=O)c2cn(-c3ccccc3)nc2-c2cccs2)CC1 | 3.3% | ? | -6.3% | 1.9% | 0.2% | -0.6%
O=C(CSc1ncnc2ccccc12)c1cccs1 | 0.447µM* | 1.51µM* | . | ? | 1.78µM* | ?
CNc1nc(Nc2ccc(Br)cc2)nc(N)c1[N+](=O)[O-] | 3.55µM* | -4.5% | 10.5% | ? | ? | 5.2%
O=C(Oc1ccccc1O)c1cccc2ccccc12 | -8.5% | -16.9% | 14.0% | 6.7% | -7.3% | 3.5%
COc1ccc(/C=C/C(=O)Nc2nc(C)c(C(=O)N(C)C)s2)cc1 | -0.6% | 19µM* | 5.7% | 2.1% | 1.8% | -9.6%
CCOc1ccc(Nc2nc3ccccc3n3nnnc23)cc1 | 4.47µM* | ? | 14.2% | ? | 27.4% | ?
CCCCN(CC)C(=O)CSc1nc2c(sc(=S)n2-c2ccc(OCC)cc2)c(=O)[nH]1 | 0.7% | 16.9µM* | -26.6% | -5.6% | -1.6% | 0.5%
CCC(=O)NC(=S)Nc1cccc(NC(=O)c2ccco2)c1 | 3.0% | -18.2% | 7.6% | -5.3% | 9.1% | -5.5%

Assay outcomes deposited in PubChem by National Center for Advancing Translational Sciences (NCATS).
